Test results as given in PubChem BioAssay.

System: not listed separately
Assay: probe aLAP1 signal on lysate-treated microarray – cell lysate, small-molecule microarray, COS7 lysate, primary screen (AID 1124);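 further: lysate comes from COS7 cells expressing LAP1 and is applied at 0.3 µg/mL; score merges spot fluorescence near 667 nm with signal-to-noise over triplicate slides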
Conditions: probe aLAP1, fluorescence, higher = more signal

Question: Which composite z-score does the source give for `C=CCNC(=O)[C@@H]1[C@H]2C(=O)O[C@H](c3ccccc3)[C@H](c3ccccc3)N2[C@H](c2ccc(O)cc2)[C@@]12C(=O)N(C(=O)OCCOC)c1ccc(C#CCNC(N)=O)cc12` here?
Answer: 0.731

Question: Which composite z-score does the source give for `COCCOC(=O)N1C(=O)[C@@]2(c3cc(C#CCCO)ccc31)[C@H](C(=O)N1CCCCCCC1)[C@H]1C(=O)O[C@H](c3ccccc3)[C@H](c3ccccc3)N1[C@@H]2c1ccc(OCCO)cc1` here?
Answer: 0.906

Question: Which composite z-score does the source give for `COC(=O)[C@@]1(CCC(=O)OC(C)(C)C)N=C(c2ccc(OCCCO)cc2)O[C@H]1c1ccccc1N=[N+]=[N-]` here?
Answer: 0.333

Question: Which composite z-score does the source give for `CCCCCN1CC=CC23O[C@@H]4/C=C\CCC(C)OC(=O)C4[C@H]2C(=O)N(C(C)CO)[C@@H]3C1=O` (some centres undefined) here?
Answer: 0.169

Question: With `Cc1ccc(S[C@]2(C(=O)NC3CC3)CC(=O)N(Cc3ccccc3)[C@@H]2c2ccc(CO)cc2I)cc1` as the compound, how does the composite z-score read?
Answer: 0.337

Question: For `O=C1NC(=O)C2C1C=CC(C(O)c1cccs1)N2Nc1ccc(Cl)cc1Cl` (centres undefined), which composite z-score is on record?
Answer: 0.293

Question: Which composite z-score does the source give for `C=CCC(OC(C)=O)[C@@H]1[C@@H](N(Cc2ccc(-c3ccccc3)cc2)C(=O)c2cccc3ccccc23)c2cc(OCCCO)ccc2N1C(=O)c1ccc(-c2ccccc2)cc1` (some centres undefined) here?
Answer: 0.674

Question: With `CCOC(=O)C[C@H]1[C@H](OC(=O)c2ccc(C(=O)c3ccccc3)cc2)[C@@H](NC(=O)c2ccccc2)c2cc(OCCCO)ccc2N1C(=O)c1ccc2ccccc2n1` as the compound, how does the composite z-score read?
Answer: 0.612

Question: With `COc1cc2c(cc1O)C(C1CC1)N(Cc1sc3ccccc3c1Cl)CC2` (centres undefined) as the compound, how does the composite z-score read?
Answer: 0.862

System: Sam68 (KHDRBS1)
Assay: compounds binding KHDRBS1 protein – biochemical, small-molecule microarray, 635 nm fluorescence, primary screen (AID 1125);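 further: score merges 667 nm channel intensity with signal to noise over triplicate slides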
Conditions: higher = more signal

Question: With `COCCOC(=O)N1C(=O)[C@@]2(c3ccccc31)[C@H](c1ccc(O)cc1)N1[C@H](c3ccccc3)[C@H](c3ccccc3)OC(=O)[C@H]1[C@@H]2C(=O)Nc1nc2ccccc2s1` as the compound, how does the composite z-score read?
Answer: 1.3

Question: Which composite z-score does the source give for `NC(=O)NCC#Cc1ccc2c(c1)[C@]1(C(=O)N2)[C@H](C(=O)Nc2nc3ccccc3s2)[C@H]2C(=O)O[C@H](c3ccccc3)[C@H](c3ccccc3)N2[C@@H]1c1ccccc1OCCO` here?
Answer: 1.18

Question: For `COCCOC(=O)N1C(=O)[C@@]2(c3ccccc31)[C@H](c1ccccc1OCCO)N1[C@H](c3ccccc3)[C@H](c3ccccc3)OC(=O)[C@H]1[C@@H]2C(=O)N1CCN(c2ncccn2)CC1`, which composite z-score is on record?
Answer: 1.29

Question: For `COC(=O)[C@@]1(Cc2ccc(F)cc2)[C@H]2c3cc(C(=O)N4CCCC4)n(CCCNc4ncc(C(F)(F)F)cc4Cl)c3C[C@H]2CN1C(=O)c1ccccc1`, which composite z-score is on record?
Answer: 0.541

Question: With `CC(C)C[C@@H]1NC(=O)[C@@H]2C[C@H](C(=O)NCc3ccc(F)cc3)[C@H](c3cccc(OCCO)c3)N2C1=O` as the compound, how does the composite z-score read?
Answer: 0.72

Question: For `C=CCC(OC(C)=O)[C@@H]1[C@@H](N(Cc2cc3ccccc3o2)C(=O)c2cccc3ccccc23)c2cc(OCCCO)ccc2N1C(=O)c1ccc(-c2ccccc2)cc1` (some centres undefined), which composite z-score is on record?
Answer: 0.195

Question: With `C#C[C@H](O[Si](C#Cc1ccc(Oc2ccccc2)cc1)(C(C)C)C(C)C)c1ccccc1` as the compound, how does the composite z-score read?
Answer: 0.99

Question: Which composite z-score does the source give for `O=C1N[C@@H](Cc2ccccc2)C(=O)N2[C@@H]1C[C@@H](C(=O)O)[C@H]2c1cccc(OCCO)c1` here?
Answer: 1.22

Question: With `COCCCNC(=O)[C@@]1(C)c2ccccc2C(=O)N(C(C)C)[C@H]1c1ccc(CO)cc1` as the compound, how does the composite z-score read?
Answer: 1.16

Question: With `C=CCN1C(=O)[C@@]2(Cc3ccccc31)N=C(c1ccc(OCCCO)cc1)O[C@H]2c1ccccc1` as the compound, how does the composite z-score read?
Answer: 1.17

Question: For `CN(C)CCCCCCNC(=O)[C@H]1C[C@H]2C(=O)N[C@@H](CCCCN)C(=O)N2[C@H]1c1cccc(OCCO)c1`, which composite z-score is on record?
Answer: 1.33

Question: For `COc1cc2c(cc1OC)CN(C(=O)[C@H]1[C@@H]3C(=O)O[C@@H](c4ccccc4)[C@@H](c4ccccc4)N3[C@@H](c3ccc(O)cc3)[C@]13C(=O)Nc1ccccc13)CC2`, which composite z-score is on record?
Answer: 1.07

Question: For `C=CC1(C(=O)OC)CC=C(C(=O)OC)CC1` (centres undefined), which composite z-score is on record?
Answer: 0.82

Question: With `CCCC=C(CCC)[C@@H](NC(=O)c1cccs1)c1ccc(C(F)(F)F)cc1` as the compound, how does the composite z-score read?
Answer: 1.23

Question: For `C=CCNC(=O)[C@@H]1[C@H]2C(=O)O[C@H](c3ccccc3)[C@H](c3ccccc3)N2[C@H](c2ccccc2OCCO)[C@@]12C(=O)N(C(=O)OCCOC)c1ccccc12`, which composite z-score is on record?
Answer: 1.31

Question: With `COC(=O)C[C@H]1O[C@]2(C(=O)N(C)c3ccccc32)[C@@H](C)[C@@H]1[Si](C)(C)F` as the compound, how does the composite z-score read?
Answer: 1.09

Question: Which composite z-score does the source give for `C=CCOC(=O)[C@@H]1[C@H]2C(=O)O[C@H](c3ccccc3)[C@H](c3ccccc3)N2[C@H](c2ccc(OCCOC(=O)[C@@H]3C[C@@H]4C(=O)NCC(=O)N4[C@@H]3c3ccc(O)cc3)cc2)[C@@]12C(=O)Nc1ccc(I)cc12` here?
Answer: 1.31

Question: With `COc1ccc(CCNC(=O)[C@@]2(C)c3ccccc3C(=O)N(C(C)C)[C@H]2c2ccc(CO)cc2)cc1` as the compound, how does the composite z-score read?
Answer: -0.38

Question: For `C=C(CC1([C@@H](NP(=O)(c2ccccc2)c2ccccc2)[C@H]2C[C@@H]2CCCC)CC1)c1ccccc1`, which composite z-score is on record?
Answer: 1.14

Question: For `COC(=O)[C@H](Cc1ccccc1)N1CC2=C[C@@H](C3CC3)n3c(=O)n(C)c(=O)n3[C@H]2[C@@H]1[C@@H](O)Cc1ccccc1`, which composite z-score is on record?
Answer: 1.18

Question: Which composite z-score does the source give for `C=C(/C(=C/C[C@H](OC(C)=O)c1ccc(CO)o1)c1cc(C(=O)OC)ccc1OC)C(C)C` here?
Answer: 0.271

Question: For `[N-]=[N+]=Nc1ccccc1[C@H]1OC(c2ccc(OCCCO)cc2)=N[C@@]1(CCS(=O)(=O)c1ccccc1)C(N)=O`, which composite z-score is on record?
Answer: 1.22

Question: Which composite z-score does the source give for `COc1cc2c(cc1OC)CN(C(=O)[C@@H]1[C@H]3C(=O)O[C@H](c4ccccc4)[C@H](c4ccccc4)N3[C@H](c3ccccc3OCCO)[C@@]13C(=O)Nc1ccc(C#CCCO)cc13)CC2` here?
Answer: 1.29

Question: For `C[N+](C)(C)CCCCNC(=O)[C@@H]1C[C@@H]2C(=O)N[C@@H](Cc3ccccc3)C(=O)N2[C@@H]1c1cccc(OCCO)c1`, which composite z-score is on record?
Answer: -0.174

Question: For `COCCOC(=O)N1C(=O)[C@@]2(c3cc(C#CCC(C(=O)OC)C(=O)OC)ccc31)[C@H](C(=O)Nc1nc3ccccc3s1)[C@H]1C(=O)O[C@H](c3ccccc3)[C@H](c3ccccc3)N1[C@@H]2c1ccccc1OCCO`, which composite z-score is on record?
Answer: 1.29

Question: With `CCC[C@@H]1C[C@@]1(CCC)[C@@H](NS(=O)(=O)c1cccc2cccnc12)c1ccc(Cl)cc1` as the compound, how does the composite z-score read?
Answer: 0.403

Question: Which composite z-score does the source give for `C=CCNC(=O)[C@@H]1[C@H]2C(=O)O[C@H](c3ccccc3)[C@H](c3ccccc3)N2[C@H](c2ccc(O)cc2)[C@@]12C(=O)N(C(=O)OCCOC)c1ccc(C#CCNC(N)=O)cc12` here?
Answer: 1.16

Question: Which composite z-score does the source give for `COCCOC(=O)N1C(=O)[C@@]2(c3cc(C#CCCO)ccc31)[C@H](C(=O)N1CCCCCCC1)[C@H]1C(=O)O[C@H](c3ccccc3)[C@H](c3ccccc3)N1[C@@H]2c1ccc(OCCO)cc1` here?
Answer: 1.3

Question: With `COC(=O)[C@@]1(CCC(=O)OC(C)(C)C)N=C(c2ccc(OCCCO)cc2)O[C@H]1c1ccccc1N=[N+]=[N-]` as the compound, how does the composite z-score read?
Answer: 0.201

Question: Which composite z-score does the source give for `CCCCCN1CC=CC23O[C@@H]4/C=C\CCC(C)OC(=O)C4[C@H]2C(=O)N(C(C)CO)[C@@H]3C1=O` (some centres undefined) here?
Answer: 0.579

Question: With `Cc1ccc(S[C@]2(C(=O)NC3CC3)CC(=O)N(Cc3ccccc3)[C@@H]2c2ccc(CO)cc2I)cc1` as the compound, how does the composite z-score read?
Answer: 0.0282

Question: With `O=C1NC(=O)C2C1C=CC(C(O)c1cccs1)N2Nc1ccc(Cl)cc1Cl` (centres undefined) as the compound, how does the composite z-score read?
Answer: -0.374

Question: Which composite z-score does the source give for `C=CCC(OC(C)=O)[C@@H]1[C@@H](N(Cc2ccc(-c3ccccc3)cc2)C(=O)c2cccc3ccccc23)c2cc(OCCCO)ccc2N1C(=O)c1ccc(-c2ccccc2)cc1` (some centres undefined) here?
Answer: 0.316

Question: With `CCOC(=O)C[C@H]1[C@H](OC(=O)c2ccc(C(=O)c3ccccc3)cc2)[C@@H](NC(=O)c2ccccc2)c2cc(OCCCO)ccc2N1C(=O)c1ccc2ccccc2n1` as the compound, how does the composite z-score read?
Answer: 1.33

Question: For `COc1cc2c(cc1O)C(C1CC1)N(Cc1sc3ccccc3c1Cl)CC2` (centres undefined), which composite z-score is on record?
Answer: 0.888
